Assay outcomes from PubChem BioAssay.
Rows were chosen to be rich in hits. Some 2.4% of all compounds tested hit in one or more screens of this group.
Pol kappa inh: qHTS for Inhibitors of Polymerase Kappa; purified Pol kappa, fluorescent DNA synthesis assay, 10 min; Potency, µM (series often up to 107 µM), for the others: at the highest dose activity, negative = inhibition, most hits filed as inhibitors; 400,000 tested, 0.53% active; DNA polymerase kappa (Homo sapiens), Q9UBT6; AID 588579, 2011; also: % is scaled to controls: 0 for no effect and ±100 for the full control effect
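10 nM Pol kappa was preincubated with compounds for 15 min at room temperature. Reaction started with 50 nM (final) substrate. Fluorescence read kinetically at 0 and 10 min.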
POLB inh: qHTS Assay for Inhibitors of DNA Polymerase Beta | Potency, µM (highest dose often 114 µM), for inactives: at the highest dose activity change, negative = inhibition, most hits filed as inhibitors | P06746 | Pol beta primer extension/strand displacement, fluorescence kinetic | 340,000 tested, 1.3% active; also: % is scaled to controls: 0 for no effect and ±100 for the full control effect
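Enzyme-only controls used 10 nM Pol beta; buffer lacking enzyme served as negative control. Compound preincubated 15 min, then 50 nM substrate added; 0 and 10 min reads at room temperature.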
L3MBTL1 block: qHTS Assay for the Inhibitors of L3MBTL1 | 230,000 tested, 0.66% active | Potency, µM (highest dose often 57.1 µM), for the others: at the highest dose activity, negative = inhibition, most hits filed as inhibitors | AlphaScreen L3MBTL1–H3K9me1 peptide binding | AID 485360, 2010; also: % is scaled to controls: 0 for no effect and ±100 for the full control effect; nearly all actives have a fitted effect of over 60% in size
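AlphaScreen proximity signal between nickel-chelate acceptor and streptavidin donor beads (final 10 ug/mL) reports binding of 50 nM L3MBTL1 to 75 nM biotin-H3 K9me1 peptide; complex incubated with compounds 30 min at room temperature; cefsulodin titration as control.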
POLH inh: qHTS for Inhibitors of Polymerase Eta | DNA polymerase eta (Homo sapiens), Q9Y253 | recombinant Pol eta, fluorescent DNA replication assay | Potency, µM (top dose mostly 114 µM), for the others: top-dose activity change, negative = inhibition, most hits filed as inhibitors | 390,000 tested, 1.2% active | AID 588591, 2011; also: % is scaled to controls: 0 for no effect and ±100 for the full control effect
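Pol eta at 10 nM preincubated with compounds 15 min at room temperature; reaction started with fluorescent substrate (50 nM final) and read kinetically at 0 and 10 min.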
Pol iota inh: qHTS for Inhibitors of Polymerase Iota; Potency, µM (doses to about 115 µM), for inactives: top-dose activity, negative = inhibition, actives largely listed as inhibitors; 390,000 tested, 1% active; DNA polymerase iota (Homo sapiens), Q9UNA4; AID 588590, 2011; Pol iota fluorescent replication assay, 10 min
Target sequence (Q9UNA4 whole entry, looked up): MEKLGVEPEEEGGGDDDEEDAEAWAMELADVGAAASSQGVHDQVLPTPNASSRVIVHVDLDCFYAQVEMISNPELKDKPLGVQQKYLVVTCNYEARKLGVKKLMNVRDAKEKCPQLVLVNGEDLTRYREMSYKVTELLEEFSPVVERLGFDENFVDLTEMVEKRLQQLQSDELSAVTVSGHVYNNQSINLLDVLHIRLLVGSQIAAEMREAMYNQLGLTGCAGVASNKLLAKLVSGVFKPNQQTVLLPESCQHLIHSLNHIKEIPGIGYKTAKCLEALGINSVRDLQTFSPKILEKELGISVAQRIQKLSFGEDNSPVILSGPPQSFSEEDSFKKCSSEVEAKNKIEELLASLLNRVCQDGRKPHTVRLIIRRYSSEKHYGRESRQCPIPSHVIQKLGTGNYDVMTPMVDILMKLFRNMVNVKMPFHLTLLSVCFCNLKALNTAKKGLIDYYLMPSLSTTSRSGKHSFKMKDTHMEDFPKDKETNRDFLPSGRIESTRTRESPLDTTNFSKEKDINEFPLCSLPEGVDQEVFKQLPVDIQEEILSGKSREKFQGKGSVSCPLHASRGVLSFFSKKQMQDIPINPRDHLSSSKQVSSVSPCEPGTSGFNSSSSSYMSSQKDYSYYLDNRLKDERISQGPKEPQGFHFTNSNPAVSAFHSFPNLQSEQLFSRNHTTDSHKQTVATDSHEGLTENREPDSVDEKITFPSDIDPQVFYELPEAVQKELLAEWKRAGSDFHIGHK
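Fluorescent replication assay read twice, at 0 min and 10 min after adding 50 nM (final) substrate. Enzyme (10 nM) and compounds were first incubated 15 min at room temperature; enzyme-free buffer wells were negative controls.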
The depositor's hits bear a star; ? = inconclusive; . = no result shown; [ ] = remark or other dose. Calls follow the shape of the dose curve; as a rule, active = well fitted curve in the direction sought with a large enough effect; inconclusive = small, poorly fitted or top-dose-only effect, or another doubt; inactive = no such curve, though single readings can be large; an effect the other way counts as inactive or inconclusive. Potency is read from the fitted curve at half-maximal effect.

SMILES	Pol kappa inh	POLB inh	L3MBTL1 block	POLH inh	Pol iota inh
COc1cc2c(cc1OC)C(C(C(=O)N(CCc1ccc(OC)c(OC)c1OC)CCc1ccc(OC)c(OC)c1OC)c1ccccc1)=NCC2 (configuration not stated)	?	.	.	.	15%
O=C(c1ccccc1)c1cccc2ccccc12	-6%	.	.	-17%	24%
O=C(O)/C(=C\c1ccco1)NC(=O)c1ccccc1	-20%	-1%	-13%	3%	3%
Cc1cc(C)c(NC(=O)CSc2ncc(S(=O)(=O)c3ccc(C(C)(C)C)cc3)c(=O)[nH]2)c(C)c1	3%	0%	.	-9%	-3%
CCOC(=O)c1c(NC(=O)/C=C/C(=O)O)sc(C)c1-c1ccc(C(C)(C)C)cc1	-12%	?	-7%[11.4 µM]	22µM*	?
CC(OC(=O)C1CCN(S(=O)(=O)c2ccc3c(c2)OCCO3)CC1)C(=O)NC1(C#N)CCCCC1 (configuration not stated)	-8%	.	.	-2%	7%
O=C(Nc1nc(-c2ccccn2)cs1)c1ccccc1-n1cnnn1	1%	5%	20µM*	-22%	?
Cc1ccc(-n2ccc(=O)c(C(=O)Nc3ccc(S(=O)(=O)Nc4nccc(C)n4)cc3)n2)cc1	-14%	-14%	.	40µM*	?
CCOC(=O)C1=C(CNCc2ccccc2Cl)NC(=O)NC1c1cccc([N+](=O)[O-])c1 (configuration not stated)	-4%	3%	-7%	-26%	0%
Oc1ccc(N=C/C=C/c2cccc(Br)c2)cc1-c1nc2ccccc2s1	-38%	13µM*	?	?	10µM*
O=c1cc(C(O)C[N+](=O)[O-])occ1OCc1ccccc1 (configuration not stated)	?	.	.	-20%	25µM*
C[C@@H]1[C@H](c2ccccc2)OCCS(=O)(=O)N1Cc1ccccc1F	2%	.	.	.	18%
Cc1ccc(NCc2cccn2-c2nnc(N3CCCCCC3)s2)cc1	-11%	-10%	.	?	0%
O=C(Cn1cnc2scc(-c3ccccc3)c2c1=O)NCc1ccco1	?	28µM*	?	22µM*	56µM*
C/C(=N\Nc1ccc2nncn2n1)c1ccccn1	-6%	-6%	25µM*	-8%	157%
O=C(NCCc1ccc(Cl)cc1)c1c2c(nc3ccccc13)C(=O)N(C1CCCCC1)C2	0%	-1%	.	-8%	5%
Cc1ccc(C)c(CSc2nnc3[nH]c(=O)cc(-c4ccccc4)n23)c1	-3%[60.1 µM]	22%	.	16%	5%
Cc1ccc(S(=O)(=O)N2C[C@H]3[C@H]4C(=O)N(c5ccccc5)C(=O)[C@H]4C[C@H](OC(=O)NCc4ccccc4F)[C@@]3(O)C2)cc1	.	.	.	-15%	.
Cc1cc(/C=C2/C(=N)N3C(c4ccccc4)=CSC3=NC2=O)c(C)n1-c1ccc(Cl)cc1	-3%	.	.	-4%	39%
CCc1ccc(NS(=O)(=O)c2[nH]ncc2C(=O)OC)cc1	-26%	?	.	-12%	79µM*
CN(CC(=O)O)c1ccc(C=O)cc1	-17%	.	.	.	-16%
NC(=O)CC(NC(=O)Cc1cccc2ccccc12)c1ccc(NC2CCN(Cc3ccccc3)CC2)c([N+](=O)[O-])c1 (configuration not stated)	-7%	50µM*	-7%	-3%	-28%
COc1ccc2c(C)nc(N/C(N)=N/S(=O)(=O)c3ccc(C)cc3)nc2c1	-11%	0%	-7%	-4%	89µM*
Cc1ccc2nc(CSc3nnc(Nc4ccccc4F)s3)cc(=O)n2c1	-12%	22µM*	-9%	-31%	?
CC1(C)CC(=O)C2=C(C1)c1c(ccc3ccccc13)NC2c1ccc(C(=O)O)cc1 (configuration not stated)	-9%	15%	.	4%	21%
SMILES	Pol kappa inh	POLB inh	L3MBTL1 block	POLH inh	Pol iota inh
O=[N+]([O-])c1ccc(CNc2ccc(F)cc2)s1	0%	-9%	-9%	-10%	49%
Clc1ccc(-c2cnnc(-c3ccccn3)n2)cc1	-3%	.	3.2µM*	-3%	7%
COc1ccc(/C=C/C(=O)c2ccc([N+](=O)[O-])o2)cc1OC	5%	.	3%	?	8.9µM*
O=C(COC(=O)CNC(=O)c1ccc(-c2ccccc2)cc1)NCc1ccco1	-10%	8.9µM*	.	-22%	70%
COc1ccc(-c2cc(C(=O)N(C)Cc3nc4ccccc4c(=O)[nH]3)c3ccccc3n2)cc1OC	-4%	.	5%	-13%	55%
CC(=O)c1ccc(N=Nc2ccc(C)cc2)cc1	-3%	23%	.	-22%	77%
CCOC(=O)C1=C(C)N=C2SC(C(=O)OC)=CC(=O)N2C1c1ccc(OC)cc1 (configuration not stated)	-24%	-19%	.	-13%	89µM*
CCOc1[nH]c(/N=C/c2ccccc2)c(C#N)c1C#N	-2%	.	.	.	?
O=C1/C(=C/c2ccco2)Oc2c1ccc(O)c2CN1CCCCC1	79µM*	20µM*	?	22µM*	?
COc1cc(C(C)=O)ccc1OCc1cn(CC(=O)c2ccc(O)cc2)nn1	-8%	.	.	-19%	4.5µM*
CC(C)CC(C(=O)Nc1oc(-c2ccco2)c(-c2ccco2)c1C#N)N1C(=O)c2ccccc2C1=O (configuration not stated)	?	32µM*	?	20µM*	?
Cc1ccc(C(=O)Nc2cccc(-c3cnc4ccccc4n3)c2)cc1	0%[60.1 µM]	36%	-4%	-11%	26%
O=[N+]([O-])c1ccc(C=NNC(=S)Nc2ccc(F)cc2)cc1	6%	.	.	-13%	17%
